# Bioassay records deposited in PubChem BioAssay by National Center for Advancing Translational Sciences (NCATS).
# LDHA inh = qHTS assay for inhibitors of human lactate dehydrogenase | purified LDHA, NADH/diaphorase-resazurin fluorescence; active compounds read low | hit rate 0.15% among 480,000 | activity change, % (values are at about 110 or 230 µM) | L-lactate dehydrogenase A chain (Homo sapiens), P00338 | AID 1347041, 2019; in the data active = activity change below about -30%; inconclusive = mostly about -25% to -30%
#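 Enzyme activity of human lactate dehydrogenase 5 (2 nM; 0.06 mM NADH, 0.2 mM pyruvate, 5 min, RT) is measured via a resazurin/diaphorase fluorescence readout of residual NADH.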
# TDP1 cell noCPT = qHTS for Inhibitors of human tyrosyl-DNA phosphodiesterase 1 (TDP1): qHTS in cells in absence of CPT | hit rate 15% among 420,000 | Potency, µM (titrated, usually from 46.2 µM), most hits filed as inhibitors | DT40 Tdp1-/- hTDP1 cells, no CPT, ATP luminescence, 48 h | AID 686978, 2013; note: nearly all actives have a fitted effect of over 55% in size
#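 Seeded 400 DT40-hTDP1 cells/well (vehicle DMSO, no 20 nM CPT); pinned compounds; ≥48 hr at 37 °C; CellTiter-Glo luminescence as viability measure.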
# IL1B secr inh = qHTS for Inhibitors of Inflammasome Signaling: IL-1-beta AlphaLISA Primary Screen. THP-1 LPS/ATP IL-1B secretion, AlphaLISA, 16 h; active compounds read low. activity change, % at 57.5 µM. hit rate 4.7% among 360,000. AID 743279, 2014; in the data active = activity change below about -50%; inconclusive = mostly about -30% to -49%
#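 THP-1 cells pretreated 1 hr with compounds (up to 57.5 uM final), then stimulated with LPS (250 ng/mL final) plus ATP (1.25 mM final); secreted IL-1B measured by AlphaLISA after 16 hr, decreased signal indicating inhibition.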
# VP16 counter = VP16 counterscreen qHTS for inhibitors of ROR gamma transcriptional activity; Drosophila S2 Gal4-VP16 UAS-luciferase, luminescence, 20 h; Potency, µM (doses to about 53.6 µM), usual class: inhibitors; hit rate 3.5% among 310,000;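 note: Gal4-VP16 expression switched on by copper sulfate through the metallothionein promoter; nearly all actives have a fitted effect of over 50% in size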
# DT40 TDP1 CPT = qHTS for Inhibitors of human tyrosyl-DNA phosphodiesterase 1 (TDP1): qHTS in cells in presence of CPT. chicken DT40 Tdp1-/-;hTDP1 cells + 20 nM CPT, ATP luminescence, 48 h. Potency, µM (top dose mostly 46.2 µM), usual class: inhibitors. hit rate 12% among 420,000. AID 686979, 2013; note: nearly all actives have a fitted effect of over 55% in size
#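 Cell growth measured by CellTiter-Glo luminescence after a minimum 48 h, 37 C compound exposure with 20 nM CPT in Tdp1-knockout DT40 cells stably expressing hTDP1, seeded 400/well; qHTS titration format.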
# RORg inh = qHTS for inhibitors of ROR gamma transcriptional activity | Nuclear receptor ROR-gamma (Mus musculus), P51450 | Drosophila S2 Gal4-RORgamma UAS-luciferase reporter, 20 h | Potency, µM (top dose mostly 53.6 µM), hits mostly inhibitors | hit rate 5.4% among 310,000; note: nearly all actives have a fitted effect of over 60% in size
# Target sequence (P51450 whole entry, looked up, the tested form may be a part): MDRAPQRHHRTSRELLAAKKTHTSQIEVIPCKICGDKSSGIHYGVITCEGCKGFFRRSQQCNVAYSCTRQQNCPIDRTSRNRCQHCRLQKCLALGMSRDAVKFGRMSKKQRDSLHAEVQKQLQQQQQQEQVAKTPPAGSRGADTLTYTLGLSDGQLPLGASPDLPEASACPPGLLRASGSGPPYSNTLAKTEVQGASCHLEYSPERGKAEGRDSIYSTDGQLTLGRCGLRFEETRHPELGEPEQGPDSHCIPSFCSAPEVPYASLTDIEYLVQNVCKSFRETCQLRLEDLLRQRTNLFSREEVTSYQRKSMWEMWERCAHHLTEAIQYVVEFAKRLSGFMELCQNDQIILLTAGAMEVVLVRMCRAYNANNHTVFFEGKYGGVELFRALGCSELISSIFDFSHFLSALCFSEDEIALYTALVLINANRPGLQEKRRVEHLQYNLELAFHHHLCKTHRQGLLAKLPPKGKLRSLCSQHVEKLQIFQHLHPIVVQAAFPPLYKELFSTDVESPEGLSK
#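 A Gal4/UAS one-hybrid system in insect cells: metallothionein-promoter Gal4–ROR gamma fusion plus Photinus luciferase reporter. Copper sulfate 700 uM final, 20 hr ambient incubation, luminescent detection after 10 min with reagent.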
# Numbers stand for hits; n = inactive; u = inconclusive; x = no result shown. An excerpt weighted towards active compounds, which were near 18% of everything screened. Unless noted, calls come from the whole dose curve; as a rule, active = well fitted curve in the direction sought with a large enough effect; inconclusive = small, poorly fitted or top-dose-only effect, or another doubt; inactive = no such curve, though single readings can be large; an effect the other way counts as inactive or inconclusive.
SMILES,LDHA inh,TDP1 cell noCPT,IL1B secr inh,VP16 counter,DT40 TDP1 CPT,RORg inh
Cc1cc2cc3c(cc2nc1SCc1ccc(C(=O)O)cc1)OCCO3,n,n,n,n,n,n
COc1ccc(C(=O)NC(=S)N2CCN(c3ccccc3OC)CC2)cc1OC,n,n,n,5.01µM,n,2.82µM
Cc1ccccc1OCCCn1c(CO)nc2ccccc21,n,18µM,n,n,u,n
Cc1ccc(N(C)C(=O)CC(C)S(=O)(=O)c2ccc3c(c2)NC(=O)CO3)cc1 (stereo not given),n,u,n,n,n,n
CNc1snc(C)c1C(=O)NCCc1ccccc1OC,n,x,x,x,x,x
Cc1nc(-c2ccc(S(=O)(=O)Nc3ccccc3)cc2)co1,n,x,x,x,x,x
O=C1Cc2cc(C(=O)CSc3nnc(-c4ccccc4Cl)o3)c(Cl)cc2N1,n,x,x,x,x,x
O=[N+]([O-])c1ccc(F)c(N=Cc2ccc(Br)s2)c1,n,n,n,n,n,n
O=c1cc(C(F)(F)F)[nH]c2c(OC(F)(F)F)cccc12,n,u,-59.0,u,n,u
Cc1ccccc1OCC(=O)Nc1ccc2oc(-c3ccccc3C)nc2c1,n,x,x,x,x,x
CN(C)c1ccc(/C=N\NC(=O)c2ccc(Cn3cc(Cl)cn3)cc2)cc1,n,16.4µM,n,u,u,u
COc1cccc(CNc2ccc3c(c2)CCC3)c1,n,n,n,n,n,n
CCC(=O)N(CCC(c1ccco1)c1ccccc1OC)Cc1cccs1 (stereo not given),n,u,u,u,u,n
COC(=O)c1ccc(Oc2c(C)oc3cc(OC(=O)c4ccccc4F)ccc3c2=O)cc1,n,x,x,x,x,x
CCOc1ccc(NC(=O)NC23CC4CC(CC(C4)C2)C3)cc1,n,23µM,-67,n,21µM,n
CCOc1cc(/C=C2/NC(=O)NC2=O)cc(Cl)c1OCc1ccc(Cl)c(Cl)c1,n,x,x,x,x,x
CC(C)CC(=O)Nc1ccc(Cl)c(-c2nc3ccccc3[nH]2)c1,n,u,x,x,u,x
O=C(c1cccnc1)N1CCN(c2c(Cl)cccc2[N+](=O)[O-])CC1,n,8.2µM,n,n,n,n
O=C(Nc1ccc2ccccc2n1)c1ccccc1Cl,n,u,n,u,u,13µM
CN1CCN(C(=S)NC(=O)c2cccc(S(=O)(=O)N(C)C)c2)CC1,n,n,n,u,n,14.1µM
CC1(C(=O)c2ccccc2)C(c2ccccc2)C1(C#N)C(N)=O (stereo not given),n,x,x,x,x,x
c1ccc(CCn2nnnc2C(c2cccnc2)N2CCN(c3nc4ccccc4s3)CC2)cc1 (stereo not given),n,11.2µM,-64.4,u,18.4µM,n
COc1ccccc1N1CCN(c2nccnc2SCC(=O)Nc2cc(Cl)ccc2C)CC1,n,x,x,x,x,x
CCNC(=O)c1ccc2c(c1)NC(=O)CS2,n,x,x,x,x,x
COc1ccc(-c2cc(C(F)(F)F)nc(-n3cc(Cl)cn3)n2)cc1,n,u,x,u,15µM,u
O=C(NCCN1C(=O)S/C(=C\c2ccc(Cl)c(Cl)c2)C1=O)c1ccc2c(c1)C(=O)N(Cc1ccncc1)C2=O,n,11.6µM,u,u,13µM,u
O=C(CCl)Nc1cccc(Oc2ccccc2)c1,n,2.91µM,-106.2,u,3.26µM,10µM
Cc1ccc(NC(=O)CCCc2cccs2)c(Br)c1,n,x,x,x,x,x
Oc1ccc(N=Cc2cccc(OCc3ccccc3)c2)cc1,n,x,x,x,x,x
COc1ccc(C(=O)N2CCN(c3cccc(Cl)c3)CC2)cc1,n,16µM,-59,n,u,n
